Experiments:
Test in all cases: DAPPL (digital affinity profiling via proximity ligation, sequencing); 10 mM Tris-HCl pH 7.5, 50 mM NaCl, 1 mM DTT, 4% glycerol, room temperature, 30 min; GST-TFs on glutathione beads, 16-mer random dsDNA library, 0.1% formaldehyde crosslink after washing; high values mean tight binding
Conditions in all cases: protein: recombinant; tags: N-terminal GST; dsDNA, one strand shown
FLI1 = biological target: T1, FLI1 (Homo sapiens, UniProt Q01543 1-452)
T1 sequence: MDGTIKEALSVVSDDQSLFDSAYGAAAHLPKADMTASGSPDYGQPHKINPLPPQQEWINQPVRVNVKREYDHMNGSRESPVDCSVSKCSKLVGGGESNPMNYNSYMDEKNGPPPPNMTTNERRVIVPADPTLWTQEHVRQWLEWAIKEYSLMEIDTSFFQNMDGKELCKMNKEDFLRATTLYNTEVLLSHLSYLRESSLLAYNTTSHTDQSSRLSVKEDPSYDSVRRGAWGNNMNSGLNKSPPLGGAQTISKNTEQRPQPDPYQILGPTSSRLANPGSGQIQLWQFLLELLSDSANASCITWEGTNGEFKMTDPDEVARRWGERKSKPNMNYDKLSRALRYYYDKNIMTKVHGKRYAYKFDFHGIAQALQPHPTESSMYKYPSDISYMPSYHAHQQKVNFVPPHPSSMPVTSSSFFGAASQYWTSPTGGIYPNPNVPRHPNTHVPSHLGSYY
Method in brief: (§1)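 Human transcription factors fused to GST were expressed in yeast, captured on glutathione beads, given DNA barcodes and pooled with a GST-only negative control. Pools were incubated with 200 nmole of a 16-mer random double-stranded DNA library in Tris/NaCl/DTT/glycerol buffer at room temperature for 30 min. They were then washed, crosslinked with 0.1% formaldehyde, proximity-ligated (BsaI/T4 ligase, 1 h, 37 °C), PCR-amplified and sequenced on an Illumina NextSeq500. Binding signal is each 6-mer's read frequency for a factor divided by its frequency for the GST control.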

ELK1 = biological target: T2, ELK1 (Homo sapiens, UniProt P19419 1-428)
T2 sequence: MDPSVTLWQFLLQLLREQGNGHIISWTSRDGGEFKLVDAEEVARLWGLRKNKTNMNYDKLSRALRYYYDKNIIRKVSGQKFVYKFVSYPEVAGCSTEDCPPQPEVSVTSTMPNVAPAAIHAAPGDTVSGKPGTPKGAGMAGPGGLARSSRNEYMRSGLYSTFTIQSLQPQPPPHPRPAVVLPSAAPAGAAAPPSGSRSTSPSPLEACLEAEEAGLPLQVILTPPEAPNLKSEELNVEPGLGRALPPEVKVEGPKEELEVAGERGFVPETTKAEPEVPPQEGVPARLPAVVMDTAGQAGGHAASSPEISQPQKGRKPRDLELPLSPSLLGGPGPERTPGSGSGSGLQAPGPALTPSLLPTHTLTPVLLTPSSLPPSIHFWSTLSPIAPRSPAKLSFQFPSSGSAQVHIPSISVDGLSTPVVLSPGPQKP
Method in brief: as §1

GABPA = biological target: T3, GABPA (Homo sapiens, UniProt Q06546 1-454)
T3 sequence: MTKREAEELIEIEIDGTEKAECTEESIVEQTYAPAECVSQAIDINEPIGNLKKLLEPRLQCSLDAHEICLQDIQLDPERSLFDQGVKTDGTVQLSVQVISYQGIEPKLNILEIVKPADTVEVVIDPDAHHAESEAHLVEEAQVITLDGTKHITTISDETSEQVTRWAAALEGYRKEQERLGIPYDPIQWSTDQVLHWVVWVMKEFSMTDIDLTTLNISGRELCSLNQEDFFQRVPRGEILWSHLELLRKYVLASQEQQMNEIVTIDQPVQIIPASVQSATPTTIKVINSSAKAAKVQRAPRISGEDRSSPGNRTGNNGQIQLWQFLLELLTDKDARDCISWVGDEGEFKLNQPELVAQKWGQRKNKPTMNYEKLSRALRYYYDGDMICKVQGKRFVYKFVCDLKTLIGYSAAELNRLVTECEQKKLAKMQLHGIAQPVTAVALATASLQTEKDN
Method in brief: as §1

ERG = biological target: T4, ERG (Homo sapiens, UniProt P11308 1-479)
T4 sequence: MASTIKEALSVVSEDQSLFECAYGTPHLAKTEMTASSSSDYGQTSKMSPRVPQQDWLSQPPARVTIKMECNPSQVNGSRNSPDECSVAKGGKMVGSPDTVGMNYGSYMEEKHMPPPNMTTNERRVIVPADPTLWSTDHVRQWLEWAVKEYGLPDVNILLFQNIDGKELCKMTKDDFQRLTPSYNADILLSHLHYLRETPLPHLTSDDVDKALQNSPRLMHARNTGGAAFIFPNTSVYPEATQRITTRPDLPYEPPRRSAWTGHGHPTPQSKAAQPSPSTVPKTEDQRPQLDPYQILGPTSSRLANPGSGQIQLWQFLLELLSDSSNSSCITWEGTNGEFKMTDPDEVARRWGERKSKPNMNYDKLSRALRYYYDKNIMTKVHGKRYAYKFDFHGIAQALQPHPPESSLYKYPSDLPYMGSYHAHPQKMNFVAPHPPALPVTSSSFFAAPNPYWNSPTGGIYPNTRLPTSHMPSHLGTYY
Method in brief: as §1

ELF1 = ELF1 (Homo sapiens, UniProt P32519 1-619)
Method in brief: as §1

EHF = biological target: T5, EHF (Homo sapiens, UniProt Q9NZC4 1-300)
T5 sequence: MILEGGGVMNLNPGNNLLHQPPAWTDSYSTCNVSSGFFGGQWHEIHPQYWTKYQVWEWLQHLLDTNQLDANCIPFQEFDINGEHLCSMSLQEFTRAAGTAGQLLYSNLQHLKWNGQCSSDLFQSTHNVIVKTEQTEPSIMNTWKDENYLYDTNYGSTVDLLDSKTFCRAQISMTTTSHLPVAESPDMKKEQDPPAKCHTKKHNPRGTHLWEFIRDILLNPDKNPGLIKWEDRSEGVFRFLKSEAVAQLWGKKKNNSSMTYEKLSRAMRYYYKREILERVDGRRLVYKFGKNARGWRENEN
Method in brief: as §1

SPI1 = SPI1 (Homo sapiens, UniProt P17947 1-270)
Method in brief: as §1

SPIB = SPIB (Homo sapiens, UniProt Q01892 1-262)
Method in brief: as §1

ELK3 = biological target: T6, ELK3 (Homo sapiens, UniProt P41970 1-407)
T6 sequence: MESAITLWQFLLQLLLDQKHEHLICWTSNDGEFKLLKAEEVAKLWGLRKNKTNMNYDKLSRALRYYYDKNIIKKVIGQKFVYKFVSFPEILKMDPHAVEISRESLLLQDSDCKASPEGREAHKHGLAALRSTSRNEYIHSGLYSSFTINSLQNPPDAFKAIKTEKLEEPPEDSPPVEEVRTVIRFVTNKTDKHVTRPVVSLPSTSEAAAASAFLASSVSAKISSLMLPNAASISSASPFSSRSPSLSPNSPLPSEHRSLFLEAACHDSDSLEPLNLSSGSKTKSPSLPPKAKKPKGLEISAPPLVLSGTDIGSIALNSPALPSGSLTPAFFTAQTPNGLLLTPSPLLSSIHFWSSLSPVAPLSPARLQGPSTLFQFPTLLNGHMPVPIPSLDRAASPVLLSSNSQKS
Method in brief: as §1

FEV = biological target: T7, FEV (Homo sapiens, UniProt Q99581 1-238)
T7 sequence: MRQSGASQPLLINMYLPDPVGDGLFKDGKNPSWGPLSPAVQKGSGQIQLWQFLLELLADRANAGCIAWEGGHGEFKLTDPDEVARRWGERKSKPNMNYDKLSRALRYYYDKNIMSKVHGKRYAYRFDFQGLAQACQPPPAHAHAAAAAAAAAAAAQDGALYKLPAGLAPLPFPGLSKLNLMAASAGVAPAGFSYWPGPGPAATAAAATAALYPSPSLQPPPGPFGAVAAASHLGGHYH
Method in brief: as §1

ETV5 = ETV5 (Homo sapiens, UniProt P41161 1-510)
Method in brief: as §1

SPIC = biological target: T8, SPIC (Homo sapiens, UniProt Q8N5J4 1-248)
T8 sequence: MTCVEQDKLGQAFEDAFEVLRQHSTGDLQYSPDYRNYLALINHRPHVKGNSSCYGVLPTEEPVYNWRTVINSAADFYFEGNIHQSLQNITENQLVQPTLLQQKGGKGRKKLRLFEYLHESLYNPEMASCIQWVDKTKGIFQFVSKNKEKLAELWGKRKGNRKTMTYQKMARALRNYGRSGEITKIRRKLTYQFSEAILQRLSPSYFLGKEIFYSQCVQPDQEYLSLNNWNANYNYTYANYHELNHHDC
Method in brief: as §1

ELF4 = ELF4 (Homo sapiens, UniProt Q99607 1-663)
Method in brief: as §1

ELK4 = biological target: T9, ELK4 (Homo sapiens, UniProt P28324-2 1-405)
T9 sequence: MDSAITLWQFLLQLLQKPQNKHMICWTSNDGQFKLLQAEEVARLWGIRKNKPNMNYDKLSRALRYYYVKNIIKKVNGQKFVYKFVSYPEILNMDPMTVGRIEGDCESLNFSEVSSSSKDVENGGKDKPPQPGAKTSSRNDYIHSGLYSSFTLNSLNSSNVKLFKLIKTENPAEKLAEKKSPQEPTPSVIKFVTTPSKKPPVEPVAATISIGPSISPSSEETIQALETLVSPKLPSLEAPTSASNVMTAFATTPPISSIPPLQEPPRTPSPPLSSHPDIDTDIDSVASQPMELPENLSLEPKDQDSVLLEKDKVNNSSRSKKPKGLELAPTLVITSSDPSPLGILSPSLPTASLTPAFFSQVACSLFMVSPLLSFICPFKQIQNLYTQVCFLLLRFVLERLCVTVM
Method in brief: as §1

ETV2 = biological target: T10, ETV2 (Homo sapiens, UniProt O00321 1-342)
T10 sequence: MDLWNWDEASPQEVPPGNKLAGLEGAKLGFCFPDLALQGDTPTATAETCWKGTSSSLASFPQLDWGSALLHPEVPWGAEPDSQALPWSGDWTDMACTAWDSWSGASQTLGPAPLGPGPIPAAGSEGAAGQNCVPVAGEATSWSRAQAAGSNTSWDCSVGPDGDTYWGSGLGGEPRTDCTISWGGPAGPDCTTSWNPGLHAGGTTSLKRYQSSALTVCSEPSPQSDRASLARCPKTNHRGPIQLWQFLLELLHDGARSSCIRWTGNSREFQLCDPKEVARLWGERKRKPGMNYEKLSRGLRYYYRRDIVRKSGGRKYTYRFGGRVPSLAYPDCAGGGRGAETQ
Method in brief: as §1

ELF3 = biological target: T11, ELF3 (Homo sapiens, UniProt P78545 1-371)
T11 sequence: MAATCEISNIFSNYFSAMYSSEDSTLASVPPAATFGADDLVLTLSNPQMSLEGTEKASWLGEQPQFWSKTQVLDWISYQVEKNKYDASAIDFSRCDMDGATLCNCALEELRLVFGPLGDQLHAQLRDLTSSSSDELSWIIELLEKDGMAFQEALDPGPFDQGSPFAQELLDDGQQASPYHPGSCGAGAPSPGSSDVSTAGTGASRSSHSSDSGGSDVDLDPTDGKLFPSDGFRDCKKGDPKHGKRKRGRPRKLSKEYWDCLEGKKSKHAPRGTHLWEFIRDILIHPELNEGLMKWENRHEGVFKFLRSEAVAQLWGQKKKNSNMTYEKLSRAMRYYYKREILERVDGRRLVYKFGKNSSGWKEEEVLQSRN
Method in brief: as §1

ETV1 = ETV1 (Homo sapiens, UniProt P50549 1-477)
Method in brief: as §1

Chain of ETV5 (P41161 whole entry): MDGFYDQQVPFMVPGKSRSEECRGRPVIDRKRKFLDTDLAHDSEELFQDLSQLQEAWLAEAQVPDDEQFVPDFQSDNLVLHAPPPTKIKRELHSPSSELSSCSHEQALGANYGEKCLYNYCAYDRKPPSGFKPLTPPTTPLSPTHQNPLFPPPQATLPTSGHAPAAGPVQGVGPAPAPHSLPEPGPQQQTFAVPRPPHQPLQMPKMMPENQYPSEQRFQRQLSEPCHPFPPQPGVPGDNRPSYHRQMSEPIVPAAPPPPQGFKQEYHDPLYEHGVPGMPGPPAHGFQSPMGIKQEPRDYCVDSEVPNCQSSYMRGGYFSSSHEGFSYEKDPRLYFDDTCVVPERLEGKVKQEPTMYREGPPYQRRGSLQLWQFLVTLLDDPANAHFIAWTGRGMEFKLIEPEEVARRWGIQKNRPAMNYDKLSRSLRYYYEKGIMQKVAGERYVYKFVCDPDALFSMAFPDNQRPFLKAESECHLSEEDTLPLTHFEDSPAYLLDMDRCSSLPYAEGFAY
Chain of ELF1 (P32519 whole entry): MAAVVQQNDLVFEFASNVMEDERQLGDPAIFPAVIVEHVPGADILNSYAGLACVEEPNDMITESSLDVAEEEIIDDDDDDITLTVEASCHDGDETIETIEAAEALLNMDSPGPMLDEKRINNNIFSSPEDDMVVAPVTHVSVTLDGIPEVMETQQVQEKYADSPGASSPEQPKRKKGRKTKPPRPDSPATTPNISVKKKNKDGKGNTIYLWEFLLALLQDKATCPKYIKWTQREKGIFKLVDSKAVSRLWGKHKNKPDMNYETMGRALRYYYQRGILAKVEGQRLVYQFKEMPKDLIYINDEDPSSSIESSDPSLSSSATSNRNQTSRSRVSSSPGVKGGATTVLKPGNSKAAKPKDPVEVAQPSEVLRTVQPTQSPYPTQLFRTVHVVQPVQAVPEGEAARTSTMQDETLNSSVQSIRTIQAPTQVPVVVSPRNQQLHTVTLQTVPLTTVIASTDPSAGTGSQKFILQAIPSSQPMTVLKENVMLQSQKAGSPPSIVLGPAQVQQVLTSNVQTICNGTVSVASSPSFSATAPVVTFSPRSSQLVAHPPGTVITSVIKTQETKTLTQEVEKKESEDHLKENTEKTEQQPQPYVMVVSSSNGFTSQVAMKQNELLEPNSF
Chain of ELF4 (Q99607 whole entry): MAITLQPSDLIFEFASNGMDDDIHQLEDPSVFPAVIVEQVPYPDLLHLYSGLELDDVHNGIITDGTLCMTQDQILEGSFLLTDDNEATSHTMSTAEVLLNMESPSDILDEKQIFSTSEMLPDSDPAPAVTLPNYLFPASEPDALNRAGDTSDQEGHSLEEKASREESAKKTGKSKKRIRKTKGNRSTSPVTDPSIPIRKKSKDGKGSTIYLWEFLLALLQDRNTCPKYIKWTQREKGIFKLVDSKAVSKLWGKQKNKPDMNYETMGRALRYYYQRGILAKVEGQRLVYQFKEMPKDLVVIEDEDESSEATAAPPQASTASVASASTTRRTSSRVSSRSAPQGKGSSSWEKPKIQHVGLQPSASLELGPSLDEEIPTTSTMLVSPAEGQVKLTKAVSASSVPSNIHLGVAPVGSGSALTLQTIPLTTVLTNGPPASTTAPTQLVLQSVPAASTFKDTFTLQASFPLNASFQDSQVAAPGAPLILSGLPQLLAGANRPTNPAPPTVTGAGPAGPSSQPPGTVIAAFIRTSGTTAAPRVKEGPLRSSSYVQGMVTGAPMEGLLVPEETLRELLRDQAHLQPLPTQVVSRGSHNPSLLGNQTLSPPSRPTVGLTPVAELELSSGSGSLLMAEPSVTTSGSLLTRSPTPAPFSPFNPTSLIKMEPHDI
Chain of ETV1 (P50549 whole entry): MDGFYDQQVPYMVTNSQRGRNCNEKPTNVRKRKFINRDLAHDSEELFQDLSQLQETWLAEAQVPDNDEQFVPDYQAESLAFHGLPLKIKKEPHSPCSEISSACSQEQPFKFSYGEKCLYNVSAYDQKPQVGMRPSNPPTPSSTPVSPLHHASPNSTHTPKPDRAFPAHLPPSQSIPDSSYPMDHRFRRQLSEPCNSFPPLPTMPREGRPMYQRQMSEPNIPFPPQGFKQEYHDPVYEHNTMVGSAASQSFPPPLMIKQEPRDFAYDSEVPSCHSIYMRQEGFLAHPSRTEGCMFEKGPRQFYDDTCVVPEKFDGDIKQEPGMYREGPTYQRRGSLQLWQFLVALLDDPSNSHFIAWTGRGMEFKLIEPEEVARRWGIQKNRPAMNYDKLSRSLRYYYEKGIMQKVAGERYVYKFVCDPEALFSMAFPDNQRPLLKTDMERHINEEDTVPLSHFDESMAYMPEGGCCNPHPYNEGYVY
Chain of SPIB (Q01892 whole entry): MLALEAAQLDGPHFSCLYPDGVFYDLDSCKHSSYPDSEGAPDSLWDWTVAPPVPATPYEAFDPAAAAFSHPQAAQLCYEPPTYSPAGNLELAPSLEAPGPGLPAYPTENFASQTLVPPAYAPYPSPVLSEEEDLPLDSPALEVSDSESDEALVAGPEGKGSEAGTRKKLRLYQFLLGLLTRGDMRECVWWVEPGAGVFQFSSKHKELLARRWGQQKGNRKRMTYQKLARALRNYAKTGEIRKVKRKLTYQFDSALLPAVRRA

| Sequence | binding signal (FLI1) | binding signal (ELK1) | binding signal (GABPA) | binding signal (ERG) | binding signal (ELF1) | binding signal (EHF) | binding signal (SPI1) | binding signal (SPIB) | binding signal (ELK3) | binding signal (FEV) | binding signal (ETV5) | binding signal (SPIC) | binding signal (ELF4) | binding signal (ELK4) | binding signal (ETV2) | binding signal (ELF3) | binding signal (ETV1) |
| --- | --- | --- | --- | --- | --- | --- | --- | --- | --- | --- | --- | --- | --- | --- | --- | --- | --- |
| CCATCC | 1.24 fold enrichment (6-mer frequency, TF over GST control) | 1.28 fold enrichment (6-mer frequency, TF over GST control) | 1.23 fold enrichment (6-mer frequency, TF over GST control) | 1.32 fold enrichment (6-mer frequency, TF over GST control) | 1.27 fold enrichment (6-mer frequency, TF over GST control) | 1.27 fold enrichment (6-mer frequency, TF over GST control) | 1.31 fold enrichment (6-mer frequency, TF over GST control) | 1.3 fold enrichment (6-mer frequency, TF over GST control) | 1.41 fold enrichment (6-mer frequency, TF over GST control) | 1.3 fold enrichment (6-mer frequency, TF over GST control) | 1.27 fold enrichment (6-mer frequency, TF over GST control) | 1.33 fold enrichment (6-mer frequency, TF over GST control) | 1.27 fold enrichment (6-mer frequency, TF over GST control) | 1.19 fold enrichment (6-mer frequency, TF over GST control) | 1.19 fold enrichment (6-mer frequency, TF over GST control) | 1.12 fold enrichment (6-mer frequency, TF over GST control) | 1.24 fold enrichment (6-mer frequency, TF over GST control) |
| CCTTGT | 1.33 fold enrichment (6-mer frequency, TF over GST control) | 1.29 fold enrichment (6-mer frequency, TF over GST control) | 1.25 fold enrichment (6-mer frequency, TF over GST control) | 1.37 fold enrichment (6-mer frequency, TF over GST control) | 1.23 fold enrichment (6-mer frequency, TF over GST control) | 1.24 fold enrichment (6-mer frequency, TF over GST control) | 1.25 fold enrichment (6-mer frequency, TF over GST control) | 1.28 fold enrichment (6-mer frequency, TF over GST control) | 1.18 fold enrichment (6-mer frequency, TF over GST control) | 1.09 fold enrichment (6-mer frequency, TF over GST control) | 1.32 fold enrichment (6-mer frequency, TF over GST control) | 1.11 fold enrichment (6-mer frequency, TF over GST control) | 1.29 fold enrichment (6-mer frequency, TF over GST control) | 1.37 fold enrichment (6-mer frequency, TF over GST control) | 1.03 fold enrichment (6-mer frequency, TF over GST control) | 1.08 fold enrichment (6-mer frequency, TF over GST control) | 1.26 fold enrichment (6-mer frequency, TF over GST control) |

— PMC7862700, “An all-to-all approach to the identification of sequence-specific readers for epigenetic DNA modifications on cytosine”
